{"source": "PubChem BioAssay AID2673", "about": "(National Center for Advancing Translational Sciences (NCATS), 2010)", "note": "Results filed as inconclusive are left out. A call without a number means that no potency is given here. Calls of active or inactive are those of the source. The call rests on the fitted dose curve; in most records, active means well fitted activation curve with a large enough effect; inconclusive means small, poorly fitted or top-dose-only effect; inactive means no such curve, though single readings can be large or run the other way."}
{"assay": "qHTS Multiplex Assay to Identify Dual Action Probes in a Cell Model of Huntington: Cytoprotection confirmation (ATP)", "settings": "PC12 HttQ103 induced, ATP luminescence 40 h; series mostly up to 46.1 µM", "how_it_was_run": "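Cell survival measured by luminescent ATP content (ATPlite) in tebufenozide-induced (100 nM) PC12 HTTQ103-GFP cells treated with compounds, in phenol red-free DMEM with equine and calf serum.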"}
{"smiles": "CN1C(=O)NC(NC(=O)c2cccs2)(C(F)(F)F)C1=O", "note": "(configuration not stated)", "Potency": "inactive"}
{"smiles": "COc1ccccc1-c1csc2ncnc(Sc3nnnn3C)c12", "Potency": "inactive"}
{"smiles": "Cn1nnnc1Sc1ncnc2scc(-c3ccccc3)c12", "Potency": "25.1 µM (active)"}
{"smiles": "COc1ccc(C(=O)Cc2ccc(OC)c(OC)c2)cc1", "Potency": "inactive"}
{"smiles": "Cn1nnnc1Sc1ncnc2scc(-c3cnc(N)nc3)c12", "Potency": "35.5 µM (active)"}
{"smiles": "CC(=O)Oc1cccc(C(=O)O)c1OC(C)=O", "Potency": "inactive"}
{"smiles": "Cn1nnnc1Sc1ncnc2scc(Br)c12", "Potency": "inactive"}
{"smiles": "COc1ccc(-c2[nH]ncc2-c2ccc3c(c2)OCCO3)c(O)c1", "Potency": "inactive"}
{"smiles": "Cc1csc(N/N=C/c2ccc(O)c([N+](=O)[O-])c2)n1", "Potency": "inactive"}
{"smiles": "O=C(NCc1ccco1)c1cc2ccc(O)cc2oc1=O", "Potency": "inactive"}
{"smiles": "CCc1ccc2oc(-c3cc(N)ccc3O)nc2c1", "Potency": "inactive"}
{"smiles": "COc1ccc(C2=Nc3cc(C)ccc3OC2)cc1", "Potency": "inactive"}
{"smiles": "CC(=O)c1ccccc1-c1csc2ncnc(Sc3nnnn3C)c12", "Potency": "31.6 µM (active)"}
{"smiles": "O=C(Nc1ccccc1)C1=C(O)CC(c2ccco2)CC1=Nc1ccccc1", "note": "(configuration not stated)", "Potency": "inactive"}
{"smiles": "Fc1cccc(Cl)c1Cn1nnc2c(-n3ccnc3)ncnc21", "Potency": "inactive"}
{"smiles": "CC(=O)c1ccc(-c2csc3ncnc(Sc4nnnn4C)c23)cc1", "Potency": "inactive"}
{"smiles": "Cn1nnnc1Sc1ncnc2scc(-c3ccc(S(C)(=O)=O)cc3)c12", "Potency": "17.8 µM (active)"}
{"smiles": "COc1ccc2cc3cc(C(=O)N4CCN(c5ccccc5)CC4)oc3nc2c1", "Potency": "inactive"}
{"smiles": "O=C(NCN1C(=O)C2C3C=CC(C3)C2C1=O)Nc1ccccn1", "note": "(configuration not stated)", "Potency": "inactive"}
{"smiles": "Cn1nnnc1Sc1ncnc2scc(-c3cccc(Br)c3)c12", "Potency": "inactive"}
{"smiles": "CS(=O)(=O)c1ccc([C@H](O)[C@H](CO)NC(=O)C(Cl)Cl)cc1", "Potency": "inactive"}
{"smiles": "COc1ccc(-c2csc3ncnc(Sc4nnnn4C)c23)cc1", "Potency": "25.1 µM (active)"}
{"smiles": "Cc1cccc(-c2csc3ncnc(Sc4nnnn4C)c23)c1", "Potency": "31.6 µM (active)"}
{"smiles": "Cn1nnnc1Sc1ncnc2scc(-c3ccc4c(c3)OCO4)c12", "Potency": "22.4 µM (active)"}
{"smiles": "CN(C)CCCSc1ccccc1NC(=O)/C=C\\c1ccccc1", "Potency": "inactive"}
{"smiles": "CC(=O)OCC1=C(C(=O)O)N2C(=O)[C@@H](NC(=O)Cc3cccs3)[C@H]2SC1", "Potency": "inactive"}
{"smiles": "Cn1nnnc1Sc1ncnc2scc(-c3ccc(C#N)cc3)c12", "Potency": "10 µM (active)"}
{"smiles": "Cc1cc(C)nc(Sc2nc(C)nc3c2oc2ccccc23)n1", "Potency": "inactive"}
{"smiles": "Cn1nnnc1Sc1ncnc2scc(-c3ccccc3C(F)(F)F)c12", "Potency": "inactive"}
{"smiles": "C[C@@H]1CNCCN1S(=O)(=O)c1cccc2cnccc12", "Potency": "inactive"}
{"smiles": "O=[N+]([O-])c1ccc(O)c2ncccc12", "Potency": "inactive"}
{"smiles": "Cc1ccccc1-c1csc2ncnc(Sc3nnnn3C)c12", "Potency": "inactive"}
